Source: PubChem BioAssay (Tox21)
Values joined by “and” are separate entries in the source; they are usually repeats but may differ in a detail not shown here. Identical values can stand only once. Inconclusive results are not listed. Active and inactive are the calls of the source. The call rests on the fitted dose curve; in most records, active means well fitted cell-killing curve with a large enough effect in the repeat runs; inconclusive means weak or mixed curves, or effect the other way; inactive means flat fitted curve, though single readings scatter.

experiment: qHTS assay to identify small molecule agonists of the androgen receptor (AR) signaling pathway in the presence of an antagonist - cell viability counter screen (AID 1259379); conditions: MDA-kb2 viability, CellTiter-Fluor, 16 h; series mostly up to 92.4 µM; activity change, negative = cytotoxicity: at the top concentration; further: nearly all actives have a fitted effect of over 25% in size
Text: National Center for Advancing Translational Sciences [NCATS]
NIH Chemical Genomics Center [NCGC]
U.S. Environmental Protection Agency [EPA]
National Institutes of Environmental Health Sciences [NIEHS]
National Toxicology Program [NTP]
U.S. Food and Drug Administration [FDA]
Androgen receptor (AR) is an important member of nuclear receptor family. Its signaling plays a critical role in AR-dependent prostate cancer and other androgen related diseases. Considerable attention has been given in the past decades to develop methods to study and screen for the environmental chemicals that have the potential to interfere with metabolic homeostasis, reproduction, developmental and behavioral functions. Therefore AR binding assay for screening against androgen agonists and antagonists can be used to identify potential endocrine disruptors.
MDA-kb2 cells (from ATCC, deposited by Wilson et al.) are human breast carcinoma cells that were stably transfected with a luciferase reporter gene under control of the MMTV promoter that contains response elements for both androgen receptor (AR) and glucocorticoid receptor (GR). This particular screening for measuring luciferase reporter gene activity using MDA-kb2 cells against Tox21 10K library compounds is a confirmation study on agonist mode screening in the presence of AR-antagonist compound (Nilutamide) at 3.0uM final concentration. The cytotoxicity of the compounds was tested in parallel by measuring the cell viability using CellTiter-Fluor assay system (Promega, Madison, WI) in the same wells.
Tox21 Assay Protocol Summary:
MDA-kb2 cells (cells cultured without CO2) were dispensed at 3,000 cells/well in 4uL of culture medium into white wall/solid-bottom 1536-well plates (Corning Life Sciences, Corning, NY) using a Multidrop Combi (Thermo Fisher Scientific Inc., Waltham, MA) dispenser. The assay plates were incubated at 37C and 0% CO2 for 5hr. One uL of 3.0uM (final concentration) Nilutamide or assay buffer was added using two separate tips of Flying Reagent Dispenser (FRD, Aurora Discovery, San Diego, CA). Then 23nL of compounds dissolved in DMSO at 15 concentrations and positive controls were transferred to the assay plates using a Pintool station (Wako, San Diego, CA). The assay plates were incubated at 37C and 0% CO2 for 16 hr. After 15hr incubation at 37C, 1uL/well CellTiter-Fluor reagent (Promega Corporation) was added to each well of the assay plates using FRD. After 1hr incubation at 37C and 0% CO2, the fluorescence signal was measured using a ViewLux plate reader (PerkinElmer, Shelton, CT).
On the % scale 0 is the no-effect control and ±100 the full control effect; potency means the concentration at half of the fitted maximal effect.

| Structure (SMILES) | activity change, negative = cytotoxicity | Potency |
| --- | --- | --- |
| O=c1[nH]c2cc(Cl)ccc2n1C1CCNCC1 | -0.488% [at 42.5 µM] (inactive) | – |
| O.O.O.O.O.O.O.O=S(=O)([O-])[O-].[Co+2] | 0.413% (inactive) | – |
| CNN | 1.15% (inactive) | – |
| CC1CN1 (stereo not given) | 1.45% (inactive) | – |
| Clc1cc(Cl)c(-c2cc(Cl)c(Cl)cc2Cl)cc1Cl | 1.22% [at 42.5 µM] (inactive) | – |
| CNC(C)(C)Cc1ccccc1 | -0.533% [at 42.5 µM] (inactive) | – |
| ClC1=C(Cl)[C@]2(Cl)[C@H]3[C@H]([C@@H]4C=C[C@H]3C4)[C@@]1(Cl)C2(Cl)Cl | – | inactive |
| Oc1cc(Cl)c(Cl)c(Cl)c1Cl | – | 59.7 µM (active) |
| COCCC#N | -0.364% (inactive) | – |
| CC(=O)[O-].CC(=O)[O-].O.O.O.[Pb+2] | -3.36% (inactive) | – |
| Cc1c([N+](=O)[O-])c(C)c([N+](=O)[O-])c(C(C)(C)C)c1[N+](=O)[O-] | -7.61% (inactive) | – |
| CCOP(=O)(OCC)Oc1nc(Cl)c(Cl)cc1Cl | -0.403% (inactive) | – |
| CCCCCCCCCCCCCCn1cc[n+](C)c1 | – | 7.71 µM (active) and 1.7 µM (active) |
| O.O.O.O=C([O-])[C@H]([O-])[C@@H]([O-])C(=O)[O-].O=C([O-])[C@H]([O-])[C@@H]([O-])C(=O)[O-].[K+].[K+].[Sb+3].[Sb+3] | – | 17.3 µM (active) |
| Cc1cc(C2CC2)nc(Nc2ccccc2)n1 | -1.87% (inactive) | – |
| C=CC(=O)[O][Sn]([CH2]CCC)([CH2]CCC)[CH2]CCC | – | 4.33 µM (active) |
| [O]=[Cr][O][Cr]=[O] | -1.31% (inactive) | – |
| O=[N+]([O-])c1ccc(CCl)cc1 | -6.23% (inactive) | – |
| Oc1ccc(Cl)c(Cl)c1 | 3.51% (inactive) | – |
| Cc1ccc(C)c2ccccc12 | 0.0191% (inactive) | – |

| Structure (SMILES) | activity change, negative = cytotoxicity | Potency |
| --- | --- | --- |
| CN=C=O | 1.53% (inactive) | – |
| COC(=O)C(C)N(C(=O)c1ccco1)c1c(C)cccc1C (stereo not given) | 2.57% (inactive) | – |
| CC(Cc1ccc(OCC(=O)O)cc1)NCC(O)c1csc(C(F)(F)F)n1 (stereo not given) | -8.1% (inactive) | – |
| CC(Cc1ccc2c(c1)OCO2)NO (stereo not given) | 5.64% (inactive) | – |
| CO/N=C(\C(=O)OC)c1ccccc1CO/N=C(\C)c1cccc(C(F)(F)F)c1 | – | 12.2 µM (active) |
| CC(C)Br | -3.53% (inactive) | – |
| CCCCC(CC)COC(=O)c1ccccc1C(=O)OCC(CC)CCCC (stereo not given) | 1.85% (inactive) | – |
| N#CC(C#N)=NNc1cccc(Cl)c1 | – | 1.93 µM (active) |
| CC[C@]1(O)CC[C@H]2[C@@H]3CCC4=CCCC[C@@H]4[C@H]3CC[C@@]21C | 2.86% [at 42.5 µM] (inactive) | – |
| COc1nc(C)nc(NC(=O)NS(=O)(=O)c2ccccc2Cl)n1 | 1.39% (inactive) | – |
| C[C@]12Cc3cn[nH]c3C[C@@H]1CC[C@@H]1[C@@H]2CC[C@@]2(C)[C@H]1CC[C@]2(C)O | -2.01% [at 42.5 µM] (inactive) | – |
| O=[N+]([O-])c1cccc2cccc([N+](=O)[O-])c12 | 0.875% (inactive) | – |
| CC(Cc1ccccc1)N(C)Cc1ccco1 (stereo not given) | 1.39% [at 42.5 µM] (inactive) | – |
| CC(C)C(Nc1ccc(C(F)(F)F)cc1Cl)C(=O)OC(C#N)c1cccc(Oc2ccccc2)c1 (stereo not given) | -0.68% (inactive) | – |
| CCN(CC)C(=O)N[C@@H]1C=C2c3cccc4[nH]cc(c34)C[C@@H]2N(C)C1 | 0.741% [at 42.5 µM] (inactive) | – |
| CC(C)C(Br)C(=O)NC(N)=O (stereo not given) | 2.54% [at 42.5 µM] (inactive) | – |
| CCC(C)Br (stereo not given) | -1.67% (inactive) | – |
| [O]=[Cr](=[O])([OH])[O][Cr](=[O])(=[O])[OH] | – | 27.6 µM (active) and 54.4 µM (active) |
| O=S1OCC2C(CO1)C1(Cl)C(Cl)=C(Cl)C2(Cl)C1(Cl)Cl (stereo not given) | -9.75% (inactive) | – |
| CCO/N=C(\CC)C1=C(O)CC(c2c(C)cc(C)cc2C)CC1=O (stereo not given) | -0.775% (inactive) | – |
